“And” between values parts separate entries of the source, which are not always exact repeats. Equal values may be shown once. Results filed as inconclusive are left out. The source made the active and inactive calls. Unless noted, the call rests on the fitted dose curve; in most records, active means well fitted curve in the direction sought with a large enough effect; inconclusive means small, poorly fitted or top-dose-only effect, or another doubt; inactive means no such curve, though single readings can be large; an effect the other way counts as inactive or inconclusive.

A short description of experiment [1]: Primary qHTS for small molecule stabilizers of the endoplasmic reticulum resident proteome: Secreted ER Calcium Modulated Protein (SERCaMP) assay (AID 1508630). Further: on the % scale 0 is the no-effect control and ±100 the full control effect. In a few lines: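 The SH-SY5Y reporter protocol was run at 3 concentrations up to 38.3 uM (primary) or 11 concentrations (follow-up): 16 h compound, 100 nM thapsigargin for 4 h, then extracellular luciferase luminescence.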
In general terms: In qHTS, concentration-response curves come from the screen itself.

Experiment [2] concerns the target Catechol O-methyltransferase (Homo sapiens) (UniProt P21964). The experiment can be described thus: Confirmatory Screen for Target Class Profiling of Small Molecule Inhibitors of Methyltransferases (AID 1745852; calls by dose curve; further: potency means the concentration at half of the fitted maximal effect; on activity change, negative = inhibition: on the % scale 0 is the no-effect control and ±100 the full control effect). The conditions noted are these: MTase-Glo luminescence, SAH detection, recombinant enzyme; measured here: COMT max response; stronger effect = lower value.
Experiment [3] has as its target Guanidinoacetate N-methyltransferase (Homo sapiens) (UniProt Q14353). Described as above. The following applies: MTase-Glo luminescence, SAH detection, recombinant enzyme; activity change, negative = inhibition: at 57.3 µM (top of the series) unless noted.
For experiment [4], the target named is Cytochrome P450 2D6 (Homo sapiens) (UniProt P10635). In words: Cytochrome P450 family 2 subfamily D member 6 (CYP2D6) small molecule antagonists: luciferase biochemical (cell-free) qHTS assay (AID 1645840; active means well fitted curve in the direction sought with a large enough effect in the repeat runs; an effect the other way counts as inactive or inconclusive; further: nearly all actives have a fitted effect of over 55% in size; further: potency means the concentration at half of the fitted maximal effect; on activity change, negative = inhibition: on the % scale 0 is the no-effect control and ±100 the full control effect). In a few lines:
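P450-Glo CYP2D6 system: proluciferin substrate converted by enzyme to luciferin, read by luminescence proportional to activity. Enzyme-substrate mix with compound 10 min at room temperature, then NADPH regeneration 1 h before detection reagent.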

Experiment [5] deals with Cytochrome P450 2C9 (Homo sapiens) (UniProt P11712). The experiment can be described thus: Cytochrome P450 family 2 subfamily C member 9 (CYP2C9) small molecule antagonists: luciferase biochemical (cell-free) qHTS assay (AID 1645842; active means well fitted curve in the direction sought with a large enough effect in the repeat runs; an effect the other way counts as inactive or inconclusive; further: nearly all actives have a fitted effect of over 55% in size; further: potency means the concentration at half of the fitted maximal effect). In a few lines:
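P450-Glo CYP2C9 system: proluciferin substrate with enzyme in mix containing 0.4% BSA, 10 min at room temperature, then NADPH regeneration solution added and incubated 1 h at 37C. Detection reagent stopped reaction; luminescence read after 20 min as RLU.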

Experiment [6] is described as follows: Primary qHTS for inhibitors of nuclear receptor binding SET domain protein 2 (NSD2) in an isogenic RCH-ACV NSD2 p.E1099K mutant (9B) (AID 1645876). Further: nearly all actives have a fitted effect of over 70% in size. Further: potency means the concentration at half of the fitted maximal effect.
Experiment [7] in a line: Primary qHTS for inhibitors of nuclear receptor binding SET domain protein 2 (NSD2) in an RCH-ACV wild type WT cells (2C) (AID 1645877). Further: nearly all actives have a fitted effect of over 70% in size. Further: potency means the concentration at half of the fitted maximal effect.
The nature of experiment [8]: Primary qHTS to identify inhibitors of SARS-CoV-2 cell entry (AID 1645846; calls by dose curve; further: nearly all actives have a fitted effect of over 45% in size; further: potency means the concentration at half of the fitted maximal effect). The conditions noted are these: activity change, negative = inhibition: at 57.1 µM (top of the series) unless noted. In a few lines: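 Using luciferase-reporting pseudoviruses carrying Wuhan-Hu-1 spike, the screen tracks entry into stably ACE2-expressing cells over 48 hr. Activity is expressed relative to spike particles versus particles lacking any fusion protein.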

Experiment [9] has as its target Rap guanine nucleotide exchange factor 3 (Homo sapiens) (UniProt O95398). The experiment can be described thus: Confirmatory qHTS for agonist of cAMP-regulated guanine nucleotide exchange factor 3 (EPAC1) (AID 1645881).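 Further: EPAC1 catalysed release of BODIPY-GDP from Rap1B seen as fluorescence loss; 100% = effect of cAMP agonist control; nearly all actives have a fitted effect of over 75% in size.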
Experiment [10] addresses Rap guanine nucleotide exchange factor 4 (Homo sapiens) (UniProt Q8WZA2). The experiment can be described thus: Confirmatory qHTS for agonist of cAMP-regulated guanine nucleotide exchange factor 4 (EPAC2) (AID 1645884).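 Further: nucleotide exchange releases bodipy-GDP from Rap1 and this lowers its fluorescence; on the % scale 0 is the no-effect control and ±100 the full control effect; nearly all actives have a fitted effect of over 65% in size.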
Experiment [11] can be described thus: Cytotoxicity counterscreen for inhibitors of SARS-CoV-2 cell entry (AID 1645845; calls by dose curve; further: nearly all actives have a fitted effect of over 50% in size). The following applies: outcome: dose series up to 57.1 µM unless noted. The essentials: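 ATP-content luminescence (ATPLite 1step, 15 min RT) read after 48 h compound exposure of Expi293F cells stably expressing human ACE2; normalized to cells-only wells and media-only wells.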
A general note: A counterscreen serves to expose hits that act by an unwanted route or on another target.

The target in another experiment is Papain (Carica papaya) (UniProt P00784). In words: Primary qHTS assay for inhibitors of the protease papain (AID 1645873).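 Further: papain turnover of Z-FR-AMC read as the AMC fluorescence gain over 10 min; on the % scale 0 is the no-effect control and ±100 the full control effect.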
Sequence of Papain (Carica papaya) (P00784 whole entry, looked up): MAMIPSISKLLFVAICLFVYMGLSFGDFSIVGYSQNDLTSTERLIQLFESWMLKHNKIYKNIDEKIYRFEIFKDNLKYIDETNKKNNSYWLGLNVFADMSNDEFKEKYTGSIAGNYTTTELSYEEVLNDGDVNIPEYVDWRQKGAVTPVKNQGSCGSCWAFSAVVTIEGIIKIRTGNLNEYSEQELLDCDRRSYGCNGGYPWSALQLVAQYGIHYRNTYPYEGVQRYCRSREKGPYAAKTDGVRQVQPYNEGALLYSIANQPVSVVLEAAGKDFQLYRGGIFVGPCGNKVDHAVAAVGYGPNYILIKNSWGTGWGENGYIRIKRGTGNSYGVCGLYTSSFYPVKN
The target of experiment [12] is Rap guanine nucleotide exchange factor 3 (Homo sapiens) (UniProt O95398). The experiment can be described thus: Confirmatory qHTS for antagonist of cAMP-regulated guanine nucleotide exchange factor 3 (EPAC1) (AID 1645880).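 Further: plate controls were DMSO only for no effect and full effect of the ATA control for full effect; nearly all actives have a fitted effect of over 55% in size.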 The essentials: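 Released BODIPY-GDP fluoresces less than Rap1-bound BODIPY-GDP; the signal is followed at 480/540 nm at 5-min intervals over 30 min, after 5 min at room temperature. Reactions contain 100 nM EPAC1, 250 nM RAP1B-BODIPY-GDP and 50 uM GDP; results are normalized to ATA and DMSO.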
Sequence of Rap guanine nucleotide exchange factor 3 (Homo sapiens) (O95398 whole entry, looked up): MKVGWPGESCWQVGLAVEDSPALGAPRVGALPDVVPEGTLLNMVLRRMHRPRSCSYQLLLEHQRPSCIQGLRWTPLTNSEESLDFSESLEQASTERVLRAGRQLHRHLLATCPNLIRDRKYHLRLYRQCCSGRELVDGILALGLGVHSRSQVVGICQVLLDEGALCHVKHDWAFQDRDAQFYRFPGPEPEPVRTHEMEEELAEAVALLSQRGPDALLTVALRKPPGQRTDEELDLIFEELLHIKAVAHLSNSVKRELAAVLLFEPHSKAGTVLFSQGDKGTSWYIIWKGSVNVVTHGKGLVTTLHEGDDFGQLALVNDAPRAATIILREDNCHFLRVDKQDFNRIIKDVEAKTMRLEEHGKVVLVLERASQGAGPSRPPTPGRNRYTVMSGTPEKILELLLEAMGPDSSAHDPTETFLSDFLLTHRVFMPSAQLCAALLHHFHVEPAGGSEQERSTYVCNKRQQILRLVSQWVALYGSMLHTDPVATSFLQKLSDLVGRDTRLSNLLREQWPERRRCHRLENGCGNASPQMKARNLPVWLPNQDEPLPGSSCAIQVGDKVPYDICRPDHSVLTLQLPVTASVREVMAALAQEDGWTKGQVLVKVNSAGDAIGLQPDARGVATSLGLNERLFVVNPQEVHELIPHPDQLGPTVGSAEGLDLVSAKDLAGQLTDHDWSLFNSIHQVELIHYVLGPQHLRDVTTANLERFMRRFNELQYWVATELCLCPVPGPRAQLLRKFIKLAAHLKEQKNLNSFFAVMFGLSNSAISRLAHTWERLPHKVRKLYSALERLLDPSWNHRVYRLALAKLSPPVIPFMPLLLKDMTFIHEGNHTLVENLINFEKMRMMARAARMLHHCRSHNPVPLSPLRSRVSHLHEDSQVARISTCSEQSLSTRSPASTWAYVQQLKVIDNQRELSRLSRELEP

Experiment [13] in a line: VSVG counterscreen qHTS to identify inhibitors of SARS-CoV-2 cell entry (AID 1645847; calls by dose curve; further: potency means the concentration at half of the fitted maximal effect; nearly all actives have a fitted effect of over 65% in size). The conditions noted are these: VSV-G pseudotyped particle entry, luciferase. The essentials: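 Entry of VSV-G pseudotyped particles into human ACE2-expressing HEK293 cells was measured by luciferase luminescence 48 h after infection, with compound added 1 h beforehand.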

Sequence of Cytochrome P450 2C9 (Homo sapiens) (P11712 whole entry, looked up): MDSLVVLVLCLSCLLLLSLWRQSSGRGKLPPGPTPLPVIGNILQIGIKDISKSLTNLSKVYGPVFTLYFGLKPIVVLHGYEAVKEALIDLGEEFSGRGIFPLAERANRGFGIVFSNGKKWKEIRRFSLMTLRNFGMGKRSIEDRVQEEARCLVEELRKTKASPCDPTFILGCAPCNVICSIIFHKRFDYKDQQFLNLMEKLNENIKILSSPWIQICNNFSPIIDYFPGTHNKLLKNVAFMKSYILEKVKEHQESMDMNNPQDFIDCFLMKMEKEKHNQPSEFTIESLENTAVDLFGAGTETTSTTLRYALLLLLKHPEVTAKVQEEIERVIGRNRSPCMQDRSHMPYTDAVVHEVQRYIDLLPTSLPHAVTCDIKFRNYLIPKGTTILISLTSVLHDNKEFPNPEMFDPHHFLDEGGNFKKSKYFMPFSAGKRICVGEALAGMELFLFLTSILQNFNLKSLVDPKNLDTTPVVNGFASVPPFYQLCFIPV
Sequence of Cytochrome P450 2D6 (Homo sapiens) (P10635 whole entry, looked up): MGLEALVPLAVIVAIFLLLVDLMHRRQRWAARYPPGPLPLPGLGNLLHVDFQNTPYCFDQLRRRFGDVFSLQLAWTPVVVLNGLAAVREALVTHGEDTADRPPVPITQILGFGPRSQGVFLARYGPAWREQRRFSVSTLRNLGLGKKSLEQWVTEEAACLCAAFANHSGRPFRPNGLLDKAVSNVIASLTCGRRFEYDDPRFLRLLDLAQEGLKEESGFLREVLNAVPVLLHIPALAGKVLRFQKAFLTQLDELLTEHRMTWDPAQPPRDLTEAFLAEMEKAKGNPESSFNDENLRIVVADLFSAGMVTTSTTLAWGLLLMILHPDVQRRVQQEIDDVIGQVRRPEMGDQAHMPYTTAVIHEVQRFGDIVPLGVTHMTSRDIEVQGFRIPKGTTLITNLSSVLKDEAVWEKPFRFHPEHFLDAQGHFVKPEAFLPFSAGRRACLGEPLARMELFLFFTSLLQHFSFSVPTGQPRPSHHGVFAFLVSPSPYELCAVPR
Sequence of Catechol O-methyltransferase (Homo sapiens) (P21964 whole entry, looked up): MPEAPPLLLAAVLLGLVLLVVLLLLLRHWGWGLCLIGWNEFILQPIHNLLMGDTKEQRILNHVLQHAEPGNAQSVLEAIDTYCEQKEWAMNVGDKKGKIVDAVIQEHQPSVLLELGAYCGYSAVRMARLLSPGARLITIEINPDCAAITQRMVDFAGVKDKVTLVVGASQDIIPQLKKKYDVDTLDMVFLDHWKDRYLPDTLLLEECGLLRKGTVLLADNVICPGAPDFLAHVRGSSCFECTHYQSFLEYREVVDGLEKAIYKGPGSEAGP
Sequence of Rap guanine nucleotide exchange factor 4 (Homo sapiens) (Q8WZA2 whole entry, looked up): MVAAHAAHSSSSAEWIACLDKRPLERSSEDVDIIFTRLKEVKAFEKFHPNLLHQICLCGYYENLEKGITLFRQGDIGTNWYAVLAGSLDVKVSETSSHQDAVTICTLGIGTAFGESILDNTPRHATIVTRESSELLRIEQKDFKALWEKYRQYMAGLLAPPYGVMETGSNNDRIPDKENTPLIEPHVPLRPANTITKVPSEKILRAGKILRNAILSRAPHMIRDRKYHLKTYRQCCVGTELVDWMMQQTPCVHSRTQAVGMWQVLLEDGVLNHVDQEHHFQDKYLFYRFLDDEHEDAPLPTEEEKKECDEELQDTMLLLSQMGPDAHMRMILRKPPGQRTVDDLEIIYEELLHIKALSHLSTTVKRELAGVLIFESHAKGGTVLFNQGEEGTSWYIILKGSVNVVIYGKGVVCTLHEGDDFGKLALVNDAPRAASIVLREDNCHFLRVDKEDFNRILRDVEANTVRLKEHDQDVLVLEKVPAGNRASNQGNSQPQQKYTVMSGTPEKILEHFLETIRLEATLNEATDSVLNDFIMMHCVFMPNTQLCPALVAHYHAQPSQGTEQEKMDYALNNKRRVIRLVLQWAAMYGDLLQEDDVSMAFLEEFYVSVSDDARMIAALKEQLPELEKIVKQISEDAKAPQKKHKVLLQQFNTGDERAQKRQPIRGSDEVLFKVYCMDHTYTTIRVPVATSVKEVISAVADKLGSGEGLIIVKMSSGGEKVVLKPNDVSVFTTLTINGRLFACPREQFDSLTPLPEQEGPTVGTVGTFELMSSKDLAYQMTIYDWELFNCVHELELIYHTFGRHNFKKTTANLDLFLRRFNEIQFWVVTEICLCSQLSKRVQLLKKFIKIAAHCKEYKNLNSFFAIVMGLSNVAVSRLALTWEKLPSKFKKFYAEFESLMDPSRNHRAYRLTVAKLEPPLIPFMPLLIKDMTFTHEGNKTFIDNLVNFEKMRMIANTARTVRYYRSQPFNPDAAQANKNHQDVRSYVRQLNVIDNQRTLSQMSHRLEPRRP

For `C[C@@H]1[C@@H]2Cc3ccc(O)cc3[C@@]1(C)CCN2CC1CC1`, the outcome in experiment [1] is “inactive”. Besides, the activity in [2] was 7.89%. Also, the activity change, negative = inhibition in experiment [3] was determined as 6.66%.

In the case of `CCCCCCn1c(=O)c(C(=O)Nc2ccc(C(=O)OCCC)cc2)c(O)c2ccccc21`, the Potency result in [4] and in [5] was “inactive” each time. Moreover, the outcome in [6] and in experiment [7] was “inactive [at 9.23 µM]” throughout.

Consider `CC(C)(C)c1cc(C(C)(C)C)c2c(c1)C(O)(C(F)(F)F)C(=O)O2` (stereo not given), for which the Potency entry in [4], in experiment [6] and in experiment [7] was “inactive” throughout. The Potency in experiment [5] is 21.3 µM (active).

As to `CC1CCC(C(C)C)C(OC(=O)c2ccccc2N)C1` (stereo not given), the Potency entry in [4] is “inactive”. Further, the Potency in [5] was 2.68 µM (active). Further, in experiment [8], the activity change, negative = inhibition is -3.33%.

Regarding `Cc1c(Cl)cccc1S(=O)(=O)Nc1nc(CC(=O)N2CCN(C)CC2)cs1`, the Potency result in experiment [4], in experiment [6] and in experiment [7] was “inactive” in each case. In experiment [5], the Potency is 21.3 µM (active).

As to `COc1cc(C)[nH]c(=O)c1CNC(=O)c1c(C)n([C@H](C)C2CCOCC2)c2ccccc12`, the Potency entry in experiment [4], in [6] and in experiment [7] was “inactive” in each case. Besides, in experiment [5], the Potency was 13.5 µM (active).

Take `C[C@]12Cc3cn4c(nc3C=C1CCC1C2CC[C@@]2(C)[C@H]1CC[C@@]2(O)C#N)nc1ccccc14` (stereo not given in full): the outcome in experiment [1] was “inactive”. In experiment [2], the activity is -23.1%. Moreover, the Potency in experiment [3] is 0.611 µM (active).

With `COc1ccc2[nH]c3c(c2c1)CCNC3`, the outcome in experiment [1] is “inactive”. For the same compound, in experiment [2], the activity was -6.01%. Moreover, the activity change, negative = inhibition in experiment [3] turned out to be 5.37%.

Take `Clc1ccc(OCC2=NCCN2)cc1Cl`: the Potency in experiment [4] is 8.49 µM (active). Besides, the Potency entry in [5], in experiment [6] and in experiment [7] was “inactive” throughout.

As for `COc1ccccc1CN[C@H]1C2CCN(CC2)[C@H]1C(c1ccccc1)c1ccccc1`, in [4], the Potency is 0.19 µM (active). In addition, the Potency result in experiment [5] and in [6] was “inactive” each time.

Regarding `CCCC(C)C1(CC)C(=O)NC(=O)NC1=O` (stereo not given), the Potency entry in experiment [4] and in experiment [5] was “inactive” throughout.

As to `O=[N+]([O-])c1cc(O)c(O)c([N+](=O)[O-])c1`, in experiment [1], the outcome is “inactive”. Moreover, the Potency result in experiment [9] and in [10] was “inactive” each time.

Take `ClC1C(Cl)C(Cl)C(Cl)C(Cl)C1Cl` (stereo not given): the Potency result in experiment [4], in experiment [5] and in [8] was “inactive” in each case. For the same compound, in experiment [11], the outcome was “inactive”.

Turning to `CN(N=O)c1ccc(O)c(O)c1`, the outcome in experiment [1] was “inactive”. In addition, the activity in experiment [2] was -69.3%. The Potency in experiment [3] was 27.3 µM (active).

For `CCNC(C)Cc1cccc(C(F)(F)F)c1` (stereo not given), the Potency in experiment [4] was 3.79 µM (active).

Regarding `Cn1ncnc1COc1nn2c(-c3c(F)cccc3F)nnc2cc1C1CCC1`, the Potency result in [4], in [6] and in experiment [7] was “inactive” throughout. In addition, in [5], the Potency was 6.74 µM (active).

On to `CC(N)Cc1c[nH]c2ccccc12` (stereo not given), for which, in experiment [4], the Potency was 23.9 µM (active). Further, the Potency entry in experiment [5], in experiment [6] and in [7] was “inactive” each time.

As for `CN1CCC[C@@H]1Cc1c[nH]c2ccc(Nc3ncccc3[N+](=O)[O-])cc12`, the Potency was 3.01 µM (active) in experiment [4] and 19 µM (active) in experiment [5]. The Potency result (with Papain (Carica papaya); in experiment [6]; in [7]) was “inactive” in each case. Moreover, in experiment [2], the activity was found to be 3.7%. Besides, the activity change, negative = inhibition in [3] worked out at 2.94%.

Regarding `O=C(NC(=O)c1c(F)cccc1F)Nc1ccc(Cl)c(Oc2ncc(C(F)(F)F)cc2Cl)c1`, the Potency in [4] is 1.51 µM (active); in experiment [5], 1.9 µM (active).

Regarding `CCCn1c(C)c(C(=O)c2ccc3ccccc3c2)c2ccccc21`, the outcome in experiment [1] and in experiment [12] was “inactive” throughout. The Potency entry in experiment [9] and in experiment [10] was “inactive” in each case.

In the case of `CCCCCCCCOC(=O)c1ccccc1C(=O)OCCCCCCCC`, in experiment [4], the Potency result was “inactive”.

Turning to `COCC(C)N(C(=O)CCl)c1c(C)csc1C` (stereo not given), the Potency entry in [4] is “inactive”. In addition, the Potency in [5] is 13.5 µM (active).

For `CC(=O)O[C@H]1CC[C@H]2[C@@H]3CCC4=CC(=O)CCC4=C3C=C[C@]12C`, the activity change, negative = inhibition in [8] is -33.2%.

In the case of `CN1[C@H]2CC[C@@H]1[C@@H](C(=O)O)[C@@H](OC(=O)c1ccccc1)C2`, the outcome in [11] was “inactive”. Besides, the activity change, negative = inhibition in [8] is -21.7% [at 114 µM].

Take `C/C(=C\c1csc(C)n1)[C@@H]1C[C@@H]2O[C@]2(C)CCC[C@H](C)[C@H](O)[C@@H](C)C(=O)C(C)(C)[C@@H](O)CC(=O)O1`: in [11], the outcome was “inactive”. In addition, in [8], the activity change, negative = inhibition is -75.8% and -81.1%. The Potency is 0.0341 µM (active) in experiment [13], 0.0066 µM (active) in [6] and 0.0059 µM (active) in experiment [7].

For the compound `CCOC(=O)c1ccccc1C(=O)OCC`, the Potency entry in experiment [4] and in experiment [8] was “inactive” in each case. For the same compound, the outcome in experiment [11] was “inactive”.

`C[C@]12CC[C@H]3[C@@H](CCC4=C(O)C(=O)CC[C@@H]43)[C@@H]1CC[C@@H]2OC(=O)CCC1CCCC1`: the activity change, negative = inhibition in [8] was -9.8%.

As for `CC1=C2C[C@H]3[C@@H](CC=C4C[C@@H](O)CC[C@@]43C)[C@@H]2CC[C@]12O[C@@H]1C[C@H](C)CN[C@H]1[C@H]2C`, the Potency in [8] was 17.8 µM (active).

With `O=P(O)(O)C(Cl)(Cl)P(=O)(O)O`, in experiment [11], the activity change, negative = cytotoxicity was 3.8% [at 5.25 µM] (inactive). The activity change, negative = inhibition in experiment [8] is -6.21% [at 5.25 µM].

For `O=S(=O)(O)c1cc(O)ccc1O`, the outcome in experiment [11] is “inactive”. Moreover, in experiment [8], the activity change, negative = inhibition is -12.6%.

With `CCCCCOc1cc2c(cc1-c1cc(/C=C/C(=O)O)ccc1O)C(C)(C)CCC2(C)C`, the Potency in experiment [5] was 12 µM (active). Further, the activity in experiment [2] was -5.76%. For the same compound, in [3], the activity change, negative = inhibition was -6.96%.

Regarding `CCCCCCCCCC(=O)O[C@H]1CC[C@H]2[C@@H]3CCC4=CC(=O)CC[C@]4(C)[C@H]3CC[C@]12C`, the outcome in experiment [11] was “inactive”. The activity change, negative = inhibition in [8] was -15.3%.

For `CCN(CC)C(=O)N[C@H]1C[C@@H]2c3cccc4[nH]cc(c34)C[C@H]2N(C)C1`, the outcome in [11] is “inactive”.

The values above are taken from PubChem BioAssay (NCATS).
